From PubChem BioAssay
Active and inactive are the calls of the source. Unless noted, the rule behind the calls is not given here.

biological target: Dihydroorotate dehydrogenase (quinone), mitochondrial (Plasmodium falciparum (isolate 3D7)) (UniProt Q08210); experiment: PfDHODH enzyme inhibitors, primary screen, biochemical, C-terminal His tag, absorbance 600 nm (AID 1175); conditions: DCIP absorbance 600 nm, higher = more signal, called active from +8 up or from −8 down;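 note: recombinant parasite enzyme with a five histidine tag at its C terminus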
Sequence (Q08210 whole entry, looked up): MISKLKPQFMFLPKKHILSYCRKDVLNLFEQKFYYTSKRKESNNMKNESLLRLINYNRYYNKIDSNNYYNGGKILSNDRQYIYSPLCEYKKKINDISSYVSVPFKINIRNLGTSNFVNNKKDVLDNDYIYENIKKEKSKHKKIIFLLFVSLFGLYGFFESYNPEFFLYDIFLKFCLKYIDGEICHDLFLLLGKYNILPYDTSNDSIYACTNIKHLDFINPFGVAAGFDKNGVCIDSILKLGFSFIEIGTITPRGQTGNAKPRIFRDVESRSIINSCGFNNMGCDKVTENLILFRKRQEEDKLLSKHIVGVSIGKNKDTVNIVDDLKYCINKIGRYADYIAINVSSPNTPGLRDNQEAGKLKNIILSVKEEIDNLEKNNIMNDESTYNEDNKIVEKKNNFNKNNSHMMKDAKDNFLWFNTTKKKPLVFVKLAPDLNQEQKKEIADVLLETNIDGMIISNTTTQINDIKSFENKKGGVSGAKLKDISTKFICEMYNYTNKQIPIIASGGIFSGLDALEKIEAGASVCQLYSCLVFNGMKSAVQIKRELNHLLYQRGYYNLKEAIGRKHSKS
Note: test concentration not given here.

Composite z-score, inactive:
COc1ccc([Si](C)(C)[C@@H]2[C@@H](CCO)O[C@]3(C(=O)N(Cc4ccccc4)c4ccc(N5C(=O)c6cccc7cccc5c67)cc43)[C@H]2C)cc1 -0.488
COc1cccc(C)c1NC(=O)O[C@H]1[C@H](OC(=O)Nc2ccc3c(c2)OCO3)[C@@H](OC(=O)Nc2ccc3c(c2)OCO3)[C@@H](OC)O[C@@H]1CO -0.191
Cc1cc(C)c(C(O)C2C=CC3C(=O)N(c4ccccc4)C(=O)C3N2Nc2ccccc2F)c(C)c1 (centres undefined) 1.03
CCCC1(C(=O)OC)C=C2C(=C(C)C(=O)C2C)CN1 (centres undefined) -1.8
O=C(NCCN1CCOCC1)[C@@H]1c2ccccc2C(=O)N(Cc2ccccc2Cl)[C@H]1c1ccc(CO)cc1 -0.0473
C=C(/C(=C/C[C@H](OC(C)=O)c1ccc(CO)o1)c1cnc2ccccc2c1)C(C)C -7.07
CCOC(=O)C[C@H]1[C@H](OC(=O)Cc2ccc3c(c2)OCO3)[C@@H](NC(=O)c2ccc3ccccc3n2)c2cc(OCCCO)ccc2N1C(=O)c1ccc2ccccc2n1 -0.574
[N-]=[N+]=Nc1ccccc1C[C@]1(C(=O)NCCN2CCOCC2)COC(c2ccc(OCCCO)cc2)=N1 0.137
COc1ccc(CCNC(=O)[C@@H]2c3ccccc3C(=O)N(C3CCCCC3)[C@H]2c2ccc(CO)cc2)cc1 0.77
COCCOC(=O)N1C(=O)[C@@]2(c3ccccc31)[C@H](C(=O)NC[C@H](O)c1ccccc1)[C@H]1C(=O)O[C@H](c3ccccc3)[C@H](c3ccccc3)N1[C@@H]2c1ccc(O)cc1 -0.0106
COC(=O)[C@]1(CCS(=O)(=O)c2ccccc2)N=C(c2ccc(OCCCO)cc2)O[C@@H]1c1ccccc1N=[N+]=[N-] 1.02
CC(C)C(CO)N1C(=O)[C@@H]2C3C(=O)OCCC/C=C\[C@H]3OC23C=CCN(c2ccc4ccccc4c2)C(=O)[C@@H]13 (some centres undefined) -0.42
CN1C2C=C(CCCO)C(C3C(=O)N(C(N)=O)C(=O)C32)C1C1CC1 (centres undefined) -0.884
NCCCCCNC(=O)[C@@H]1C[C@@H]2C(=O)N[C@@H](CCCCN)C(=O)N2[C@@H]1c1ccc(O)cc1 0.0173
CCCCCC1=C2CNC(C)(C(=O)OC)C=C2C(C)C1=O (centres undefined) -0.455
COc1ccc(CCNC(=O)[C@@]2(c3ccc([N+](=O)[O-])cc3)CC(=O)N(C3CCCCC3)[C@@H]2c2ccc(CO)cc2)cc1 0.395
COCCOC(=O)N1C(=O)[C@@]2(c3cc(C#CCC(C(=O)OC)C(=O)OC)ccc31)[C@H](c1ccc(OCCO)cc1)N1[C@H](c3ccccc3)[C@H](c3ccccc3)OC(=O)[C@H]1[C@@H]2C(=O)N1CCc2cc(OC)c(OC)cc2C1 -0.523
O=C(c1ccccc1)N1C(=O)[C@]2(Cc3ccccc31)N=C(c1ccc(OCCCO)cc1)O[C@@H]2c1ccccc1 0.934
COc1ccc([Si](C)(C)[C@@H]2[C@@H](CCO)O[C@]3(C(=O)N(Cc4ccccc4)c4ccc(N5CCOC5=O)cc43)[C@H]2C)cc1 -0.981
O=C1C2C=CC(C(O)c3ccco3)N(Nc3ccccc3F)C2C(=O)N1c1ccccc1 (centres undefined) 0.334
CC(C)(C)OC(=O)COc1cccc(C(=O)CCN2CCOCC2)c1 -3.31
CS(=O)(=O)CCOC(=O)C1=CC(CCCO)=CC(c2ccc(CN3CCCC3)cc2)N(Cc2sc3ccccc3c2Cl)C=C1C(=O)OCCS(C)(=O)=O (centres undefined) -0.449
COC(=O)[C@@]1(Cc2ccc(F)cc2)[C@H]2c3cc(C(=O)N(C)C)n(CCc4ccc(OC)c(Br)c4)c3C[C@H]2CN1C(=O)c1ccccc1 -3.85
COc1ccc([Si](C)(C)[C@@H]2[C@@H](CC(=O)N3Cc4ccccc4C[C@H]3CO)O[C@]3(C(=O)N(Cc4ccc(N5C(=O)c6cccc7cccc5c67)cc4)c4ccccc43)[C@H]2C)cc1 -2.41

tested on: not listed separately; experiment: P. aeruginosa biofilm formation inhibitors, primary screen, strain PAO1, LB-PBS medium, absorbance 600 nm (AID 1176); conditions: P. aeruginosa PAO1 growth/biofilm, A600, 12 h; higher = more signal

z-score, inactive:
COc1cc2c(cc1O)C(C1CC1)N(Cc1cccc(OC(F)(F)F)c1)CC2 (centres undefined) -0.0344
C=CC[C@]1(C(=O)N2CCOCC2)COC(c2ccc(OCCCO)cc2)=N1 0.124
C=CC[C@]1(C(=O)N2CCCCC2)N=C(c2ccc(OCCCO)cc2)O[C@H]1c1ccccc1CN=[N+]=[N-] -0.124
COc1ccc(CCNC(=O)[C@@]2(Sc3ccc(C)cc3)CC(=O)N(Cc3ccccc3C(F)(F)F)[C@@H]2c2ccc(CO)cc2I)cc1 -0.171
O=C1N(CCS(=O)(=O)c2ccccc2)c2ccccc2[C@H]2OC(c3ccc(OCCCO)cc3)=N[C@@]12Cc1ccccc1 0.755
CCCCC[C@H]1OC[C@@]23C=C(Br)[C@@H](CC12)[C@@]1(CO1)C3=O (some centres undefined) 0.248
COC(=O)[C@@]1(Cc2ccc(OC)cc2)[C@H]2c3cc(C(=O)N(C)C)n(Cc4ccc(OC(F)(F)F)cc4)c3C[C@H]2CN1C(=O)c1ccccc1 0.619
CCC#CCN(Cc1ccccc1Br)[C@H](/C=C/C1CC1)[C@@H](O)Cc1ccccc1 0.686
CC[C@@H]1O[Si](C(C)C)(C(C)C)c2c1cc(-c1cc(C)c(OC)c(C)c1)nc2-c1ccc(Oc2ccccc2)cc1 -0.783
CCCNC(=O)[C@@]1(C)c2ccccc2C(=O)N(c2ccc(C)cn2)[C@H]1c1ccc(CO)cc1 0.484
[N-]=[N+]=Nc1ccccc1[C@@H]1OC(c2ccc(OCCCO)cc2)=N[C@]1(Cc1ccccc1)C(=O)N1CCCCC1 0.109
COc1ccc([Si](C)(C)[C@@H]2[C@@H](CCO)O[C@]3(C(=O)N(Cc4ccccc4)c4ccc(N5C(=O)c6cccc7cccc5c67)cc43)[C@H]2C)cc1 2.24
COc1cccc(C)c1NC(=O)O[C@H]1[C@H](OC(=O)Nc2ccc3c(c2)OCO3)[C@@H](OC(=O)Nc2ccc3c(c2)OCO3)[C@@H](OC)O[C@@H]1CO 3.29
Cc1cc(C)c(C(O)C2C=CC3C(=O)N(c4ccccc4)C(=O)C3N2Nc2ccccc2F)c(C)c1 (centres undefined) 0.971
CCCC1(C(=O)OC)C=C2C(=C(C)C(=O)C2C)CN1 (centres undefined) 0.343
O=C(NCCN1CCOCC1)[C@@H]1c2ccccc2C(=O)N(Cc2ccccc2Cl)[C@H]1c1ccc(CO)cc1 0.0993
C=C(/C(=C/C[C@H](OC(C)=O)c1ccc(CO)o1)c1cnc2ccccc2c1)C(C)C 0.898
CCOC(=O)C[C@H]1[C@H](OC(=O)Cc2ccc3c(c2)OCO3)[C@@H](NC(=O)c2ccc3ccccc3n2)c2cc(OCCCO)ccc2N1C(=O)c1ccc2ccccc2n1 0.325
[N-]=[N+]=Nc1ccccc1C[C@]1(C(=O)NCCN2CCOCC2)COC(c2ccc(OCCCO)cc2)=N1 0.289
COc1ccc(CCNC(=O)[C@@H]2c3ccccc3C(=O)N(C3CCCCC3)[C@H]2c2ccc(CO)cc2)cc1 1.32
COCCOC(=O)N1C(=O)[C@@]2(c3ccccc31)[C@H](C(=O)NC[C@H](O)c1ccccc1)[C@H]1C(=O)O[C@H](c3ccccc3)[C@H](c3ccccc3)N1[C@@H]2c1ccc(O)cc1 0.269
COC(=O)[C@]1(CCS(=O)(=O)c2ccccc2)N=C(c2ccc(OCCCO)cc2)O[C@@H]1c1ccccc1N=[N+]=[N-] 0.963
CC(C)C(CO)N1C(=O)[C@@H]2C3C(=O)OCCC/C=C\[C@H]3OC23C=CCN(c2ccc4ccccc4c2)C(=O)[C@@H]13 (some centres undefined) -0.292
CN1C2C=C(CCCO)C(C3C(=O)N(C(N)=O)C(=O)C32)C1C1CC1 (centres undefined) -0.341
NCCCCCNC(=O)[C@@H]1C[C@@H]2C(=O)N[C@@H](CCCCN)C(=O)N2[C@@H]1c1ccc(O)cc1 2.49
CCCCCC1=C2CNC(C)(C(=O)OC)C=C2C(C)C1=O (centres undefined) 1.06
COc1ccc(CCNC(=O)[C@@]2(c3ccc([N+](=O)[O-])cc3)CC(=O)N(C3CCCCC3)[C@@H]2c2ccc(CO)cc2)cc1 -0.342
COCCOC(=O)N1C(=O)[C@@]2(c3cc(C#CCC(C(=O)OC)C(=O)OC)ccc31)[C@H](c1ccc(OCCO)cc1)N1[C@H](c3ccccc3)[C@H](c3ccccc3)OC(=O)[C@H]1[C@@H]2C(=O)N1CCc2cc(OC)c(OC)cc2C1 2.25
O=C(c1ccccc1)N1C(=O)[C@]2(Cc3ccccc31)N=C(c1ccc(OCCCO)cc1)O[C@@H]2c1ccccc1 1.82
COc1ccc([Si](C)(C)[C@@H]2[C@@H](CCO)O[C@]3(C(=O)N(Cc4ccccc4)c4ccc(N5CCOC5=O)cc43)[C@H]2C)cc1 0.933
O=C1C2C=CC(C(O)c3ccco3)N(Nc3ccccc3F)C2C(=O)N1c1ccccc1 (centres undefined) 1.04
CC(C)(C)OC(=O)COc1cccc(C(=O)CCN2CCOCC2)c1 -1.03
CS(=O)(=O)CCOC(=O)C1=CC(CCCO)=CC(c2ccc(CN3CCCC3)cc2)N(Cc2sc3ccccc3c2Cl)C=C1C(=O)OCCS(C)(=O)=O (centres undefined) -0.259
COC(=O)[C@@]1(Cc2ccc(F)cc2)[C@H]2c3cc(C(=O)N(C)C)n(CCc4ccc(OC)c(Br)c4)c3C[C@H]2CN1C(=O)c1ccccc1 2.7
COc1ccc([Si](C)(C)[C@@H]2[C@@H](CC(=O)N3Cc4ccccc4C[C@H]3CO)O[C@]3(C(=O)N(Cc4ccc(N5C(=O)c6cccc7cccc5c67)cc4)c4ccccc43)[C@H]2C)cc1 1
